Sampled rows, rich in hits. Any-hit rate of the full collection: about 7.2%.
ALR H2O2 inh: inhibitors of human sulfhydryl oxidase ALR; inhibition, % (no concentration beside the values); 3.8% of 290,000 active; purified ALR, DTT oxidation, H2O2 HRP-luminol luminescence; AID 485317; P55789;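 active = mean replicate inhibition above about 79%, with every replicate also reaching it, limit read from the data; inconclusive = only one of the two criteria met; inactive = mean below limit and not every replicate reaching it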
Target sequence (P55789 whole entry, looked up): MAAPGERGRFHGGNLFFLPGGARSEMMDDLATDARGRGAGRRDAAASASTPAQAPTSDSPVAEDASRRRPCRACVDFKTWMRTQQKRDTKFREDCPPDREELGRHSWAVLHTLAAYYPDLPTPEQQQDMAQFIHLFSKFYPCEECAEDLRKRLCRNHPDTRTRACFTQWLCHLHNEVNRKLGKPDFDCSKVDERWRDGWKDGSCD
VLA-4 inh: inhibition in a human VLA-4 binding assay. VLA-4 expressing cells, ligand binding flow cytometry. P13612. AID 2557. 0.2% of 330,000 active. inhibition, % (about 7 µM as worked out from the volumes in the protocol); in the data active = inhibition above about 50%
Efflux pump mplx: blocks antifungal efflux pumps in multiplex yeast assay | S. cerevisiae Candida pump triplex, Nile Red efflux | inhibition, % at 10 µM | 0.44% of 330,000 active;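 active = plate passing quality check with inhibition over a set limit, or well fluorescence over plate mean plus 4 SD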;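 also: Nile Red retained in pooled yeast measured as flow cytometry median fluorescence; 0% = buffer negative control and 100% = Enniatin B positive control; higher means more Nile Red kept so more efflux inhibition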
AHR activator: human AHR activation | P35869 | AHR-responsive luciferase reporter cells, luminescence | activation, % at 5 µM | 2.5% of 320,000 active; in the data active = activation above about 47%;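 also: 0% = vehicle wells and 100% = reference agonist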
SUMO Mot1 rescue: blocks SUMOylation pathway, rescuing yeast Mot1-301 growth; AID 2716; S. cerevisiae Mot1-301 growth rescue, ATP luminescence, 38.5C; percent above DMSO median, 100 means doubled; 1% of 320,000 active; growth rescue, % at 18.8 µM;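 active = every valid replicate shows activation above 250% relative to neutral control wells; inactive = the rest, any valid replicate at or below 250%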;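 also: OY570 slx delta 5 strain wells were the positive control but not used for scaling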
Bfl-1 A1 inh: inhibitors of the anti-apoptotic protein A1, read as caspase activation | MEF A1-2A-BIM cells, Caspase-Glo 3/7 luminescence, 3 h; percent of clofoctol response, vehicle zero | caspase activation, % (no concentration beside the values) | AID 2462 | 0.066% of 330,000 active;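 active = over half of replicate activation scores above 10%, or exactly half above 10 with the replicate mean above 10; inconclusive = replicate mean below 10 yet half the replicates above 10; inactive = over half of replicates below 10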
AHR act confirm: human AHR activation, confirmation. shares compounds with AHR activator. human cells, AHR-responsive luciferase reporter, luminescence. AID 2845. activation, % at 9 µM. 87% of 2,300 active; in the data active = activation above about 49%;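 also: HepG2 hepatoma cells carrying a DRE-driven firefly luciferase reporter; 0% = vehicle wells and 100% = reference agonist wells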
PXR act counter: counter-screen for AHR activators: human PXR activators. AID 434939. shares compounds with AHR activator. activation, % at 11.6 µM. cell-based PXR reporter, luciferase luminescence. 88% of 2,300 active; in the data active = activation above about 11%;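 also: human hepatoma DPX-2 cells expressing full-length human PXR; 0% = DMSO and 100% = reference agonist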
Target sequence (O75469 whole entry, looked up): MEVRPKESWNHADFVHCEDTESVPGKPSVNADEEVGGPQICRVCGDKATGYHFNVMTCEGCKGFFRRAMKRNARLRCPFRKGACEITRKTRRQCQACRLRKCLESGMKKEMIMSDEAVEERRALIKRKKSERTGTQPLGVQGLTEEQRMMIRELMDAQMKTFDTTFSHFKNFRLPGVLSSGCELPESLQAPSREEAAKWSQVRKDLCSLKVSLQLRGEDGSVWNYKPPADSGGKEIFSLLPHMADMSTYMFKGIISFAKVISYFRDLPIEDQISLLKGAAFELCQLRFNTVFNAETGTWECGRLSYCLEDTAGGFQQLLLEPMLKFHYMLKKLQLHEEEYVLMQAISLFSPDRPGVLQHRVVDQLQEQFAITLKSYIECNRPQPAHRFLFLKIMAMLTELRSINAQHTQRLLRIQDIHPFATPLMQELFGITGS
* marks the source's active call; other numbers are inactive results; i = inactive; ? = inconclusive; / = not tested or not shown.

SMILES | ALR H2O2 inh | VLA-4 inh | Efflux pump mplx | AHR activator | SUMO Mot1 rescue | Bfl-1 A1 inh | AHR act confirm | PXR act counter
COc1cccc(Nc2ccc(-n3ccnc3)nn2)c1 | -15.2 | 10.4 | 0.0 | 81.0* | / | 0.5 | 79.1* | 16.2*
CCOC(=O)c1cc[nH]c1CC(=O)NC | -21.3 | 1.1 | -0.1 | -0.4 | 2.3 | 0.7 | / | /
CN1CCN(C2=Nc3c(Cl)cc(Cl)c4cccc2c34)CC1 | -82.7 | -110.5 | -0.2 | 82.3* | 28.9 | 1.8 | 90.9* | 27.2*
CCOc1ccc(Nc2nc(-c3cccnc3)cs2)cc1 | -10.7 | 14.4 | 0.0 | 114.6* | 7.6 | -7.9 | 180.9* | 14.2*
CCOC(=O)/C(C#N)=N/Nc1ccccc1OC | -1.7 | -7.6 | -0.5 | -1.4 | -20.6 | -1.2 | / | /
O=C(NCCCN1CCOCC1)c1ccccc1N1C(=O)[C@@H]2Cc3c([nH]c4ccccc34)C(c3ccc(F)cc3)N2C1=O (some centres undefined) | 22.2 | -5.7 | -0.3 | 7.6 | -7.5 | 0.0 | / | /
O=C1CCCC2=C1Sc1ccc(Cl)cc1N2 | / | 4.2 | 0.0 | 44.3 | 2.5 | 0.6 | / | /
Cc1cc(Br)ccc1NC(=O)CN(C)C(=O)C1CCN(C(=O)c2ccc(F)cc2)CC1 | -1.2 | 11.2 | 0.0 | 8.2 | -3.9 | 0.1 | / | /
O=S(=O)(Nc1ccc(N2CCOCC2)cc1)c1ccc(F)cc1 | ? | -0.3 | -0.1 | -1.1 | 6.6 | 0.7 | / | /
Cc1cccc(C)c1NC(=O)c1cccc(N2C(=O)C3CCC(C)CC3C2=O)c1 (centres undefined) | -4.0 | -7.9 | 0.0 | -0.8 | 6.0 | 0.3 | / | /
Cc1cccc(-n2ncc3c(NCCCn4ccnc4)ncnc32)c1 | 18.0 | -6.2 | 0.2 | 83.5* | -9.7 | 0.2 | 57.5* | 44.9*
O=C(O)c1ccc(Nc2nc(-c3cccnc3)cs2)cc1 | -50.4 | -2.5 | -0.3 | 6.0 | -14.1 | -6.6 | / | /
CC(C)c1ccc2nc(NC(=O)C3CC3)sc2c1 | 1.4 | 15.0 | 0.1 | 89.0* | 7.3 | -0.4 | 79.0* | 38.6*
CC(=O)c1c(C)[nH]c(C(=O)Nc2ccc(F)cc2F)c1C | / | -5.5 | -0.1 | 97.8* | -5.0 | -2.4 | 131.0* | 37.7*
O=C(Nc1ccccc1Oc1ccccc1)c1ccccc1F | -6.3 | 7.9 | -0.3 | 119.1* | -3.2 | 0.4 | 131.2* | 19.6*
O=C(Nc1nc2c(Br)cccc2s1)C1CC1 | 9.2 | -28.1 | -0.1 | 132.1* | 10.1 | -0.6 | 96.8* | 17.9*
O=C1N/C(=N\N=C\c2ccco2)SC1Cc1ccccc1[N+](=O)[O-] (centres undefined) | 64.5 | 4.5 | 0.0 | 83.3* | 28.4 | -0.5 | 70.6* | 28.4*
CCOC(=O)CNC(=O)c1ccc(Br)s1 | -3.8 | 2.0 | 0.0 | 1.9 | 349.2 | 0.1 | / | /
O=C(CSC1=NCCS1)NC1CCCCC1 | -2.3 | -6.4 | 0.1 | 3.2 | 94.0 | -0.1 | / | /
Cc1ccc(Nc2ncccc2C(N)=O)cc1 | 73.6 | 2.3 | -0.1 | 151.2* | -7.7 | -0.6 | 133.3* | /
CC1=CC(C)(C)N(C(=O)CSc2nnc(C)s2)c2ccc(C)cc21 | 0.7 | 18.7 | 0.1 | -0.7 | 183.9 | -0.1 | / | /
CNC(=O)c1ccccc1Nc1ccc(SC(F)F)cc1 | ? | 1.5 | 0.3 | 113.3* | -19.7 | 1.5 | 96.6* | 22.7*
O=C(Nc1nc2c(F)cccc2s1)c1ccco1 | -1.3 | 0.9 | 0.2 | 120.9* | -16.2 | -6.1 | 71.7* | 49.5*
CN(C(=O)c1ccc(NC(=O)C2CCCN(C(=O)OC(C)(C)C)C2)cc1)C1CCCC1 (centres undefined) | -4.7 | -7.5 | -0.1 | -2.2 | -4.9 | 2.7 | / | /
CN(Cc1ccccc1F)C(=O)CCCNC(=O)c1ccc(Cl)cc1 | -2.0 | 2.5 | -0.1 | 2.1 | 8.5 | 0.6 | / | /
SMILES | ALR H2O2 inh | VLA-4 inh | Efflux pump mplx | AHR activator | SUMO Mot1 rescue | Bfl-1 A1 inh | AHR act confirm | PXR act counter
CC1Cc2ccccc2N1C(=O)CN1C(=O)COc2ccccc21 (centres undefined) | 0.3 | 1.7 | -0.3 | 2.3 | 9.4 | 0.2 | / | /
COc1cc(NC(=O)c2ccc(F)cc2)c(OC)cc1NC(=O)CN1CCOCC1 | -23.2 | 3.7 | 0.0 | 32.9 | -1.2 | -1.0 | / | /
Cc1nonc1OCCNCc1c(C(=O)N(C)C)nc2ccc(Cl)cn12 | -14.8 | 0.4 | 0.0 | 2.7 | 19.7 | -1.1 | / | /
Oc1ccc2ccc3[nH]cnc3c2c1 | 100.0* | -24.2 | -0.3 | 80.2* | 4.7 | 0.2 | 37.2 | 21.8*
COc1ccccc1N(Cc1ccccc1)S(=O)(=O)c1cccc(C(=O)Nc2cccc(C)n2)c1 | -0.2 | 11.7 | -0.1 | 6.9 | -8.9 | 0.2 | / | /
Cc1cc(OCc2nc3ccccc3s2)ccc1N | 98.1* | 7.9 | 0.1 | 86.2* | 64.8 | -6.3 | 92.3* | 33.7*
CCc1ccc(CN(C)C(=O)CCc2nc3ccccc3n(-c3ccc(OC)cc3)c2=O)cc1 | -127.4 | -5.9 | 0.0 | -1.5 | 24.2 | -1.3 | / | /
O=C(Nc1ccccc1C(=O)O)c1ccc2ccccc2n1 | / | 11.6 | -0.3 | 93.3* | -2.5 | -10.5 | 130.3* | 32.1*
COc1c2occc2c(OC)c2c(=O)cc(C(F)(F)F)oc12 | -3.2 | 11.0 | -0.1 | 83.6* | -0.1 | 0.1 | 86.4* | 21.7*
O=C(Nc1ccc(F)cc1)c1ccccc1 | -0.7 | 24.8 | 0.0 | 0.8 | 0.4 | -3.8 | / | /
COc1ccc(O)c(-c2cc(-c3cccs3)[nH]n2)c1 | 20.9 | -0.1 | -0.4 | 86.5* | 440.0 | -5.2 | 138.5* | 26.3*
Cc1ccc2[nH]c(=O)c(-c3nc4cc(C)ccn4c3NCc3ccco3)cc2c1 | 8.3 | 19.1 | 0.1 | 87.6* | -3.3 | -0.3 | 74.9* | 39.5*
CC1(C)Cc2c(cnn2-c2ccccc2)C(NC(=O)CCCN2CCCCC2=O)C1 (centres undefined) | 9.0 | 14.6 | 0.6 | 3.9 | 160.4 | 2.1 | / | /
Cc1cccc(OCC(=O)Nc2nnc(-c3ccco3)s2)c1 | 15.2 | -3.5 | 0.0 | -6.3 | -4.9 | -0.5 | / | /
Cc1cc(C)c(C#N)c(Nc2ccc3c(c2)OCCO3)n1 | -16.3 | 4.5 | 0.1 | 86.0* | -11.1 | 0.2 | 103.1* | 22.0*
CN(C)S(=O)(=O)Oc1ccsc1C(=O)Nc1ccc(Cl)c(Cl)c1 | -4.0 | -3.8 | -0.1 | 90.3* | -17.2 | 0.5 | 121.9* | 35.4*
CCCCCC(=O)Nc1ccc(C(=O)COC(=O)CN2C(=O)NC3(CCCC3)C2=O)cc1 | -0.5 | 12.0 | 0.1 | 6.0 | -7.5 | 0.3 | / | /
CC1=CS(=O)(=O)CC1Sc1nc(C)n[nH]1 (centres undefined) | -0.4 | 2.3 | -0.1 | -0.4 | 15.1 | -1.6 | / | /
COc1ccc(S(=O)(=O)N2CCCCCC2)cc1C(=O)N(C)Cc1ccco1 | 3.7 | -6.3 | 0.1 | 2.2 | 3.8 | 0.3 | / | /
